IMPase Li inh: IMPase inhibition in cells with lithium potentiation | AID 1457 | Potency, µM (highest dose often 59.4 µM), inactives show top-dose activity, negative = IMPase inhibition, most hits filed as inhibitors | CHO-M1 cells, IP1 TR-FRET (IP-One), carbachol + lithium | 210,000 compounds, 0.35% hits; active means well fitted curve in the direction sought with a large enough effect; inconclusive means small, poorly fitted or top-dose-only effect, or another doubt; inactive means no such curve, though single readings can be large; an effect the other way counts as inactive or inconclusive;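 further: IP1 builds up when IMPase is blocked and the TR-FRET signal falls; plate controls were basal vehicle for no effect and high inhibitor control for full effect; nearly all actives have a fitted effect of over 50% in size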
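Test compounds were applied to CHO-M1 cells previously cultured for 16–30 h at 2000 per well. A small lithium amount accompanied them; after 30 min at 37C, IP1 was quantified by TR-FRET.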
ALDH1A1 block: blocks purified human ALDH1A1 activity | Purified ALDH1A1, NADH fluorescence, propionaldehyde substrate | Potency, µM (top dose mostly 75.3 µM), for the others: top-dose activity, negative = inhibition, usual class: inhibitors | 220,000 compounds, 7.3% hits | AID 1030;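 further: plate controls were no enzyme wells and a reference inhibitor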
Luc counter: counter-screen: inhibitors of Kinase-Glo firefly luciferase | AID 1379 | 200,000 compounds, 0.28% hits | Potency, µM (titrated, usually from 38.3 µM), for the others: at the highest dose activity change, negative = inhibition, hits mostly inhibitors | Kinase-Glo luciferase, ATP luminescence, 8 min; active means well fitted curve in the direction sought with a large enough effect; inconclusive means small, poorly fitted or top-dose-only effect, or another doubt; inactive means no such curve, though single readings can be large; an effect the other way counts as inactive or inconclusive; further: nearly all actives have a fitted effect of over 60% in size
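Inhibition of Kinase-Glo luciferase light generation was assessed at 10 uM ATP in pH 7.2 imidazole buffer, with luminescence measured after eight minutes at ambient temperature.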
HPGD inh: HPGD (human) dehydrogenase inhibition | P15428 | 150,000 compounds, 4.3% hits | purified HPGD, NADH fluorescence kinetic, PGE2 substrate | Potency, µM, for inactives: at the top dose activity change, negative = inhibition, usual class: inhibitors
Target sequence (P15428 whole entry, looked up): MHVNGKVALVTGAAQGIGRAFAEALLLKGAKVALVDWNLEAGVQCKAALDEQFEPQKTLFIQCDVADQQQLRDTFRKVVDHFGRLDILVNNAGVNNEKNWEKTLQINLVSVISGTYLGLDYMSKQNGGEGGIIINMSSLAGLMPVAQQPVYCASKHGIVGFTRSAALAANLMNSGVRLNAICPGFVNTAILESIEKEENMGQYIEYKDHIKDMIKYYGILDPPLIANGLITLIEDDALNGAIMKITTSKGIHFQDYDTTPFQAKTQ
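NADH formation kinetics: reaction with 30 uM PGE2 and 1 mM NAD+ (final), 20 nM enzyme, Tris-HCl pH 8 with Tween 20, after 15 min compound preincubation at room temperature. Fluorescence change, last versus first of five reads.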
LMNA splice mod: LMNA splicing modulation; HeLa LMNA splicing GFP/RFP minigene ratio, 48 h; Potency, µM (titrated, usually from 46.1 µM), without a hit: at the top dose ratio change, negative = inhibition, hits mostly inhibitors; 200,000 compounds, 0.01% hits; AID 1487; active means well fitted inhibition curve with a large enough effect in the signal ratio, with a control signal flat, not every such curve was filed as active; inconclusive means small, poorly fitted or top-dose-only effect, or effect the other way, or a change in a side signal; the % refers to the signal ratio
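Read-out is the ratio of GFP to DsRed2 object intensity, acquired by 488 nm laser-scanning cytometry on HeLa lamin A-EGFP minigene reporter cells. Compound incubation 48 hrs at 37 °C in Opti-MEM with 2% FBS; DMSO 0.5% final.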
An asterisk follows results filed as active; [ ] = remark or other dose. This is a sample that favours compounds with a hit; in the whole collection about 9% have one here. Unless noted, the call rests on the fitted dose curve; in most records, active means well fitted inhibition curve with a large enough effect (not every such curve was filed as active); inconclusive means small, poorly fitted or top-dose-only effect, or another doubt; inactive means no such curve, though single readings can be large or run the other way. Unless noted, on the % scale 0 is the no-effect control and ±100 the full control effect; potency means the concentration at half of the fitted maximal effect.

Screening CC(=O)Nc1ccc(-c2nnc(SCC(=O)Nc3ccc4c(c3)oc3ccccc34)n2C)cc1 returned IMPase Li inh -18%[38.3 µM], ALDH1A1 block 0.4µM*, Luc counter -4%, HPGD inh -19% and LMNA splice mod -4%[0.0737 µM].
For Cc1ccc(S(=O)(=O)N(C)C)cc1NC(=O)COC(=O)COc1ccccc1[N+](=O)[O-] the results were IMPase Li inh 1%, ALDH1A1 block -6%, Luc counter 0% and LMNA splice mod 7%[46 µM].
For CCn1nnnc1SCC(=O)Nc1nnc(C(C)C)s1 the results were IMPase Li inh 11%[38.3 µM], ALDH1A1 block inconclusive, Luc counter -3%, HPGD inh 3% and LMNA splice mod 5%.
For Cc1cccc(C(=O)N[C@H](C(=O)Nc2nc3ccc(S(C)(=O)=O)cc3s2)C(C)C)c1 the results were IMPase Li inh 10%, ALDH1A1 block 16%, Luc counter 6% and LMNA splice mod inconclusive.
`O=C(/C(=C/O)N=Nc1ccccc1)c1cccs1` gave IMPase Li inh 10%, ALDH1A1 block 10µM*, Luc counter -3% and LMNA splice mod 10%[46 µM].
`CCCNS(=O)(=O)c1ccc(CCC(=O)Nc2ccc3c(c2)OCCO3)cc1` gave IMPase Li inh -11%, ALDH1A1 block 10µM*, Luc counter -2%, HPGD inh -13% and LMNA splice mod inconclusive.
COc1ccc(OC)c(NC(=O)CCN2CCN(c3ccccc3F)CC2)c1 was read as IMPase Li inh 2%[38.3 µM], ALDH1A1 block 9%, Luc counter -5%, HPGD inh -11% and LMNA splice mod -1%.
Screening Cc1c(N=C2C=CC(=O)c3ccccc32)c(=O)n(-c2ccccc2)n1C returned IMPase Li inh 32%, ALDH1A1 block inconclusive and Luc counter -26%.
`O=C(NCCCN1CCCC1=O)c1ccc2c(=O)n(Cc3ccco3)c(=S)[nH]c2c1` gave IMPase Li inh -5%, ALDH1A1 block 13µM*, Luc counter 0%, HPGD inh -4% and LMNA splice mod -4%.
`C=CCN1C(=O)C(O)(CC(=O)c2c(C)n[nH]c2C)c2cc(Br)ccc21` (stereo not drawn) gave IMPase Li inh 15%[38.3 µM], ALDH1A1 block inconclusive, Luc counter 2%, HPGD inh 1% and LMNA splice mod 2%.
For CCOc1ccc(Cn2c(CNS(=O)(=O)c3ccc(CC)cc3)nc3cccnc32)cc1 the results were LMNA splice mod -1%[46 µM].
`Cc1ccc(S(=O)(=O)N/N=C/c2cccn2-c2ccc(Cl)cc2)cc1` gave IMPase Li inh -5%[38.3 µM], ALDH1A1 block 0%, Luc counter -26%, HPGD inh -20% and LMNA splice mod 22%.
`CCOC(=O)c1c(NC(=O)CC)sc(C(C)=O)c1C` gave IMPase Li inh -7%[38.3 µM], ALDH1A1 block 14µM*, Luc counter 2%, HPGD inh inconclusive and LMNA splice mod 0%.
`O=C(C1=C(O)C(=O)N(Cc2ccco2)C1c1cccs1)c1cccs1` (stereo not drawn) gave IMPase Li inh -26%, ALDH1A1 block inconclusive, Luc counter 2%, HPGD inh -9% and LMNA splice mod -5%.
`COC(=O)c1ccc2c(c1)SC1=C(CCCC1=O)N2` gave IMPase Li inh 56%[38.3 µM], ALDH1A1 block 4%, Luc counter -3%, HPGD inh 40µM* and LMNA splice mod -6%.
Screening O=C(Cn1c(=O)n(-c2ccc(F)cc2)c(=O)c2sccc21)c1ccccc1 returned IMPase Li inh 3%, ALDH1A1 block -2%, Luc counter 1%, HPGD inh -17% and LMNA splice mod -6%.
Screening O=C(O)C1Nc2c(C(=O)N3CCOCC3)cccc2C2C=CCC12 (stereo not drawn) returned IMPase Li inh -10%[38.3 µM], ALDH1A1 block inconclusive, Luc counter -11%, HPGD inh 25µM* and LMNA splice mod 3%.
For c1ccc(-c2nnc(CSc3nncs3)o2)cc1 the results were IMPase Li inh 19%[38.3 µM], ALDH1A1 block -8%, Luc counter 0%, HPGD inh 25µM* and LMNA splice mod 10%.
CN(C)c1ccc(C(=O)/C=C/c2ccco2)cc1 was read as IMPase Li inh 1%, ALDH1A1 block 8.9µM*, Luc counter -12%, HPGD inh 32µM* and LMNA splice mod inconclusive.
`Cc1cc(C)c(NC(=O)CSc2nc(=O)n(Cc3ccco3)c3c2CCC3)c(C)c1` gave LMNA splice mod 3%[46 µM].
Screening Cc1ccc(C(=O)CC(=O)c2cccc(F)c2)c(O)c1 returned IMPase Li inh 16%[38.3 µM], ALDH1A1 block -4%, Luc counter -1%, HPGD inh 14µM* and LMNA splice mod inconclusive.
Screening Cc1nc(C)c(C(=O)NCc2ccccc2Cl)o1 returned IMPase Li inh 2%[38.3 µM], ALDH1A1 block 22µM*, Luc counter -1%, HPGD inh 25µM* and LMNA splice mod inconclusive.
Screening O=C1C=CC(=O)N1c1ccc(Sc2ccc([N+](=O)[O-])cc2)cc1 returned ALDH1A1 block 0.79µM*.
COc1cc(CC(=O)OCC(=O)Nc2ccc3c(c2)OCO3)cc(OC)c1OC was read as IMPase Li inh 3%, ALDH1A1 block -1% and Luc counter 0%.
Screening COc1ccc(NC(=O)/C=C/C(=O)O)c([N+](=O)[O-])c1 returned ALDH1A1 block 19µM*.
O=C(C[n+]1ccc(Cc2ccccc2)cc1)Nc1ccc([N+](=O)[O-])cc1Cl was read as IMPase Li inh 34%, ALDH1A1 block 20µM*, Luc counter -2% and LMNA splice mod inconclusive.
Screening COCCn1c(C)cc(O)c(C(c2ccccc2Cl)N2CCN(c3ccccc3)CC2)c1=O (stereo not drawn) returned LMNA splice mod -1%[46 µM].
CCc1ccc(NC(=O)C2CC(=O)N=C(N)S2)cc1 (stereo not drawn) was read as IMPase Li inh 17%[38.3 µM], ALDH1A1 block -6%, Luc counter 2%, HPGD inh -16% and LMNA splice mod 0%.
Screening Cc1ccc(N2C(=O)CC(Sc3ccccc3C(=O)O)C2=O)cc1C (stereo not drawn) returned IMPase Li inh 3%, ALDH1A1 block 0.45µM*, Luc counter 4% and LMNA splice mod inconclusive.
`Cc1ccc(-n2c(SCC(=O)N3CCc4ccccc43)nc3c([nH]c4ccccc43)c2=O)cc1` gave LMNA splice mod 3%[46 µM].
For CC(C)=C1C(=O)C(c2ccccc2)=C2CN3C(=O)N(CCc4ccccc4)C(=O)[C@]3(Cc3ccccc3)[C@H]21 the results were IMPase Li inh -2%, ALDH1A1 block -5%, Luc counter -4% and HPGD inh -6%.
For O=C(Nc1ccc(NC(=O)C2CCCCC2)nc1)c1cccs1 the results were IMPase Li inh 5%, ALDH1A1 block 3%, Luc counter -2% and LMNA splice mod -21%[46 µM].
Screening O=C(NCCc1ccc(F)cc1)C(=O)NCC(c1ccco1)S(=O)(=O)c1cccs1 (stereo not drawn) returned LMNA splice mod 11%[46 µM].
CCn1c2ccccc2c2cc(NC(=O)CSc3nnc(-c4cccc(C)c4)o3)ccc21 was read as IMPase Li inh -13%[38.3 µM], ALDH1A1 block 18µM*, Luc counter 4%, HPGD inh -10% and LMNA splice mod inconclusive.
Screening COc1ccccc1NC(=O)N1CCC(C(=O)c2ccc(F)cc2)CC1 returned IMPase Li inh 17%[38.3 µM], ALDH1A1 block 1%, Luc counter -3%, HPGD inh -9% and LMNA splice mod -1%.

Screening results as filed in PubChem.
